A selection: hits, their analogues and other compounds. The true share with any hit is near 2.2%.
TRAIL sens C8: viability loss with TRAIL in NB7+C8 cells, primary screen, TRAIL sensitizer project, cell-based, ATPlite luminescence; inhibition (viability loss, TRAIL sensitization), % at 10 µM; 360,000 compounds, 1% hits; AID 624354, 2012;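 active means compounds causing at least 50% loss of cell viability in the single-dose screen, relative to plate controls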
CF NFkB block: inhibitors of PAF-induced NF-kB signaling, primary screen, cell-based, GFP fluorescence, uHTS; 360,000 compounds, 0.86% hits; KKLEB NF-kB-GFP reporter, GFP fluorescence overnight; inhibition, % at 5 µM;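 active means at least 50% inhibition at 5 µM, scaled per plate between neutral and stimulator controls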;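 further: PAF is a Pseudomonas aeruginosa culture filtrate used as stimulus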
KKLEB tox: cytotoxicity in KKLEB CF airway cells, primary screen, cytotoxicity control for CF NF-kB inhibitor project, cell-based, uHTS, fluorescence assay plates; KKLEB CF airway cells viability, ATPlite luminescence, overnight; stronger effect = lower value; cells stimulated with P. aeruginosa culture filtrate; activity change (cytotoxicity), % at 5 µM; 360,000 compounds, 0.36% hits;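 active means corrected activity change at or below -50% at 5 µM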
HIF-2a inh: HIF-2a reporter inhibitors, primary screen, luminescence, 786-0 RCC cells | AID 624352, 2012 | 360,000 compounds, 0.72% hits | inhibition, % at 18.8 µM | 786-0 RCC cells HIF-2a reporter, luciferase luminescence, overnight;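 active means inhibition of the luminescence signal of 40% or more relative to plate controls, in a single-dose primary screen at 18.75 µM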
PPC-1+TRAIL kill: compounds killing PPC-1 cancer cells with TRAIL present, primary screen, TRAIL potentiator project, ATPLite luminescence, uHTS; PPC-1 cells + TRAIL, ATPLite viability luminescence; cell killing (% activity), % at 4 µM or 5 µM; 220,000 compounds, 0.41% hits; AID 1443, 2008;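 active means cell killing above 50% in the first pass at 4 µM, then a duplicate retest at 5 µM averaging 50% or more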
hiPSC survival: enhancers of single-cell hiPSC survival, primary screen, ATPlite luminescence; 100% = ROCK inhibitor wells, 0% = DMSO; survival enhancement, % at 20 µM; 360,000 compounds, 0.044% hits; in the data active means survival enhancement above about 18%;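 further: cells exposed to compounds for 16 hours before the ATP read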
Each line names hits and unclear results; the compound was inactive in the other large screens.

O=C1NC(c2ccc3c(c2)OCO3)Nc2ccccc21 (centres undefined)	PPC-1+TRAIL kill 70.9
N#CC(CCc1ccccc1[N+](=O)[O-])(CCc1ccccc1[N+](=O)[O-])C(N)=O	none (no result: PPC-1+TRAIL kill)
CCOc1ccc(Nc2nc(N)c3ccccc3n2)cc1	TRAIL sens C8 86, KKLEB tox -56, HIF-2a inh 47 (no result: PPC-1+TRAIL kill)
CC(C)C(NC(=O)c1ccccc1F)C(=O)NCc1ccc(F)cc1 (centres undefined)	none (no result: PPC-1+TRAIL kill)
CCN1CCN(c2ccc(NC(=O)c3ccc(F)cc3)cc2Cl)CC1	none
COC(=O)c1ccc(NC(=O)C2CCN(C(=O)Nc3ccccc3)CC2)cc1	none (no result: PPC-1+TRAIL kill)
CC1=C(C(=O)Nc2ccccc2)C(c2ccc(C)cc2)N=C(Nc2nc3ccccc3o2)N1 (centres undefined)	TRAIL sens C8 49.8
N=C1S/C(=C\c2cn[nH]c2-c2ccc(F)cc2)C(=O)N1c1ccccc1F	CF NFkB block 50
Cc1ccc(S(=O)(=O)/N=C2\C=C(Nc3cccc(C(=O)O)c3)C(=O)c3ccccc32)c(C)c1	CF NFkB block 92.5 (no result: PPC-1+TRAIL kill)
Cc1ccccc1C(=O)NCC(=O)Nc1ccc(C)c(S(=O)(=O)N2CCCCCC2)c1	none (no result: PPC-1+TRAIL kill)
C[C@@H](NC(=O)c1ncn2c1c(=O)[nH]c1ccc(Br)cc12)c1ccccc1	TRAIL sens C8 69 (no result: PPC-1+TRAIL kill)
CCN(CC)C(=O)CNC(=O)c1nn(-c2ccc(OC)c(Cl)c2)c(=O)c2ccccc12	none (no result: PPC-1+TRAIL kill)
Cc1cc(=O)n2[nH]c(-c3cccnc3)nc2n1	none (no result: TRAIL sens C8, CF NFkB block, KKLEB tox, HIF-2a inh, hiPSC survival)
CCSc1ncc(Cl)c(C(=O)Nc2ccc(S(=O)(=O)Nc3onc(C)c3C)cc2)n1	none
CN(C)CC/C=C1\c2ccccc2COc2ccccc21	KKLEB tox -55.6
O=C(N/N=C/c1c(O)ccc2ccccc12)c1cccc(C(F)(F)F)c1	KKLEB tox -52
CCc1ccc(S(=O)(=O)/N=C2\C=C(Nc3ccc(C(=O)O)cc3)C(=O)c3ccccc32)cc1	CF NFkB block 90.3 (no result: PPC-1+TRAIL kill)
CC(OC(=O)CCCc1nc2ccccc2s1)C(=O)NC(N)=O (centres undefined)	none
CCNc1nc(-c2ccc(OC(F)F)cc2)c(C)s1	none
CC(=O)c1cccc(NC(=O)C(C)OC(=O)c2cccc(-n3cnnn3)c2)c1 (centres undefined)	none (no result: PPC-1+TRAIL kill)
CN(C)CCN1C(=O)C2C(C(=O)Nc3cc(Cl)cc(Cl)c3)C3C=CC2(O3)C1C(=O)NC1CCCCC1 (centres undefined)	none (no result: PPC-1+TRAIL kill)
O=C(CNC(=O)C1CCCCC1)OCC(=O)c1ccc(Br)cc1	none (no result: PPC-1+TRAIL kill)
CN(C)c1ncnc2c1C(c1ccccc1)C(C)(C)O2 (centres undefined)	none (no result: PPC-1+TRAIL kill)
O=C(N/N=C/c1ccncc1)c1ccccn1	none (no result: PPC-1+TRAIL kill)
COc1ccccc1C(=O)NC(=O)COC(=O)c1ccc(Cl)nc1	none (no result: PPC-1+TRAIL kill)
Nc1ccc(C(=O)N2CCCC2)cc1	none
CCOc1ccccc1N(CC(=O)NC1CCCCC1)S(=O)(=O)c1ccccc1	none (no result: PPC-1+TRAIL kill)
O=C(NCC1CCCO1)c1cc([N+](=O)[O-])ccc1Cl (centres undefined)	none
CN(C(=O)C=Cc1ccco1)c1ccccc1	none (no result: PPC-1+TRAIL kill)
COc1ccc2[nH]c(-c3ccc(C)cc3)cc(=O)c2c1	TRAIL sens C8 84.5, PPC-1+TRAIL kill 72.7
C=CCn1c(=NC(=O)c2ccc(S(=O)(=O)N3CCc4ccccc4C3)cc2)sc2cc(S(N)(=O)=O)ccc21	none
CCCCCCn1c(=O)n2n(c1=O)C[C@]1(OC(=O)NCc3ccccc3)CN(S(=O)(=O)c3ccc(C)cc3)C[C@]1(O)C2	none (no result: PPC-1+TRAIL kill)
Cn1cnnc1SCC(=O)c1ccc2c(c1)OCO2	hiPSC survival 21.6
CC(C)n1nnnc1SCC(=O)NC1CCCC1	none (no result: PPC-1+TRAIL kill)
COc1cc(N2C(=O)C=CC2=O)ccc1N1C(=O)C=CC1=O	CF NFkB block 78, HIF-2a inh 85 (no result: PPC-1+TRAIL kill)
CCOC(=O)C(C)Sc1nnc(NC(=O)c2ccc3c(c2)OCO3)s1 (centres undefined)	none
CCCCOc1ccc(C(=O)Nc2ccc(OCC(=O)N3CCOCC3)cc2)cc1	TRAIL sens C8 69.8 (no result: PPC-1+TRAIL kill)
COc1ccc2nc(NC(=O)CCNC(=O)c3ccco3)sc2c1	none (no result: PPC-1+TRAIL kill)
CCC(C)NC(=O)N[C@@H](Cc1ccccc1)C(=O)O (some centres undefined)	KKLEB tox -85
Cn1cc(C(=O)CCl)c2ccccc21	CF NFkB block 54.3
CCCCSCCCNC(=O)c1ccc(CS(=O)(=O)c2ccccc2OC)o1	none (no result: PPC-1+TRAIL kill)
CC1(N2CCCCC2)C(=O)c2ccccc2C1=O	none
O=C(c1ccccc1)N1CCN(c2ccc(N3CCOCC3)nn2)CC1	none (no result: PPC-1+TRAIL kill)
CCOC(=O)c1nnn2c1nc(Nc1cccc(C(F)(F)F)c1)c1ccccc12	TRAIL sens C8 59
O=C(CNC(=O)c1cc(Cl)cc([N+](=O)[O-])c1)OCC(=O)N1CCCCC1	none (no result: PPC-1+TRAIL kill)
COc1cccc2c1C(=O)c1c(O)c3c(c(O)c1C2=O)C[C@@](O)(C(=O)CO)C[C@@H]3O[C@H]1C[C@H](N)[C@H](O)[C@H](C)O1	TRAIL sens C8 62.1, CF NFkB block 83.2, KKLEB tox -51.8, PPC-1+TRAIL kill 54.2
COC(=O)c1sc(NC(=S)NC(=O)c2ccccc2C)nc1C	TRAIL sens C8 51.0
O=C(CCCN1C(=O)/C(=C/c2cccc(Br)c2)SC1=S)Nc1cccnc1	HIF-2a inh 49.1
Cn1c(N)c(C(=O)CSc2n[nH]c(N)n2)c(=O)n(C)c1=O	none (no result: PPC-1+TRAIL kill)
O=C(O)CCCc1ccc2c(c1)CCc1ccccc1-2	HIF-2a inh 67.9 (no result: PPC-1+TRAIL kill)
CCCN1C/C(=C/c2cccc([N+](=O)[O-])c2)C(=O)/C(=C/c2cccc([N+](=O)[O-])c2)C1	CF NFkB block 94.9, KKLEB tox -88.4
O=C1C=C(Nc2ccccc2C(=O)O)c2ccccc2C1=O	none
COc1cccc(NC(=O)c2ccc(OC(F)(F)F)cc2)c1	TRAIL sens C8 49.5 (no result: PPC-1+TRAIL kill)
COc1ccc(Cc2nn3c(-c4ccccc4Br)nnc3s2)cc1	CF NFkB block 52.8
Nc1c(C(=O)N2CCOCC2)sc2nc3c(cc12)CCC3	none (no result: PPC-1+TRAIL kill)
COc1cccc(-c2cn3nc4c(nc3n2)CCCC4)c1	TRAIL sens C8 53
CC(C)(C=O)C1=CC(=O)c2ccccc2C1=O	HIF-2a inh 41.9
O=C(Nc1ccccc1Cl)c1cc2ccccc2o/c1=N\O	none (no result: PPC-1+TRAIL kill)
COC(=O)C(C)N1C(=O)S/C(=C/c2cc(C)n(-c3ccccn3)c2C)C1=O (centres undefined)	TRAIL sens C8 58
CC(C)[C@@H]1CC[C@@H](C)C[C@H]1OC(=O)C[n+]1cc(-c2ccc(Cl)cc2)n2c1CCCCC2	none
CN(Cc1ccccc1)c1nc(N)c([N+](=O)[O-])c(NCc2ccccc2)n1	none
O=C(CCl)Nc1cc(-c2ccccc2)nn1-c1ccccc1	KKLEB tox -53.5
CC(=O)[C@@]1(O)Cc2c(O)c3c(c(O)c2[C@H](O[C@H]2C[C@H](N)[C@H](O)[C@H](C)O2)C1)C(=O)c1ccccc1C3=O	TRAIL sens C8 81.7, KKLEB tox -52.7 (no result: PPC-1+TRAIL kill)
COc1ccc(CNC(=O)C2CCCN(S(=O)(=O)c3c(C)noc3/C=C/N(C)C)C2)cc1 (centres undefined)	none (no result: PPC-1+TRAIL kill)
COc1ccc(C(=O)/C=C/C(=O)N(Cc2ccc(F)cc2)C(C(=O)NC2CCCCC2)c2ccncc2)c(O)c1 (centres undefined)	none
N=C1/C(=C/c2cccn2Cc2ccc(Cl)cc2)C(=O)N=C2SC=CN12	KKLEB tox -50.3

Source: PubChem BioAssay (Sanford-Burnham Center for Chemical Genomics)
